Test [1] deals with Cytochrome P450 3A4 (Homo sapiens) (UniProt P08684). Kind of test: qHTS Assay for Inhibitors and Substrates of Cytochrome P450 3A4 (AID 884). Note: potency is the fitted concentration of half-maximal effect; nearly all actives have a fitted effect of over 50% in size. The gist of the method: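 Luminescent readout of luciferin produced by CYP3A4 (20 nM) dealkylation of Luciferin-PPXE, 25 uM (its KM). NADPH-driven reaction ran 60 min at RT after 10 min compound preincubation; data scaled to 57 uM ketoconazole as 100% inhibition.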
A general note: In qHTS, concentration-response curves come from the screen itself.

Test [2] shares this target. Kind of test: qHTS Assay for Activators of Cytochrome P450 3A4 (AID 885). Note: nearly all actives have a fitted effect of over 65% in size. The essentials:
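Using 20nM recombinant human CYP3A4 in potassium phosphate (200mM), substrate Luciferin-PPXE at 25uM, luminescent luciferin detection followed a 60-min RT NADPH reaction; data scaled to 57 uM ketoconazole.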

For test [3], the system named is Zika virus NS2B-NS3 protease. Kind of test: Primary screen GU AMC qHTS for Zika virus inhibitors (AID 1347154).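 Note: 0% = no-inhibitor control and -100% = no-enzyme control; nearly all actives have a fitted effect of over 70% in size.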 The gist of the method: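 Fluorogenic AMC-substrate cleavage by noncovalent NS2B-NS3 protease complex (25 nM, pH 8.0 Tris buffer with Tween 20) followed for 15 minutes at room temperature (~20% conversion). Percent inhibition from ex340/em450 signal change, fitted by 4-parameter Hill equation.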

A short description of test [4]: Counterscreen qHTS for small molecule stabilizers of the endoplasmic reticulum resident proteome: GLuc-NoTag assay (AID 1508627).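 Note: 0% = thapsigargin alone and -100% = DMSO vehicle control.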 The essentials:
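Counterscreen line: SH-SY5Y-GLuc-NoTag cells, treated with compound 19 hr before a 4 hr, 100 nM thapsigargin calcium depletion. Secreted Gaussia luciferase in the medium was measured by luminescence after coelenterazine was added (0.07x final), with cells unlysed.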
(In general: Counterscreens check selectivity or assay interference.)

A short description of test [5]: Confirmatory qHTS for small molecule stabilizers of the endoplasmic reticulum resident proteome: Secreted ER Calcium Modulated Protein (SERCaMP) assay (AID 1508628). Note: nearly all actives have a fitted effect of over 40% in size. Note: potency is the fitted concentration of half-maximal effect. The gist of the method: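 Reporter secretion upon ER calcium depletion (100 nM thapsigargin, 4 h, 37C) is measured as medium luminescence with coelenterazine, after 16 h compound pretreatment of SH-SY5Y-GLuc-SERCaMP cells; primary at three concentrations up to 38.3 uM, follow-up at 11 (up to 76.6 uM).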

Test [6] can be described thus: AP1 Signaling Pathway (AID 357; active = well fitted curve in either direction with a large enough effect, not every such curve was filed as active;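 note: ME-180 reporter cells stimulated with EGF at its EC50 level; % is set by controls: 0 for no effect and ±100 for the full control effect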). To be noted: ME-180 AP-1-bla reporter, EGF-induced, beta-lactamase ratio, 5 h; at 38 µM (top of the series). The essentials:
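Cells are seeded overnight, exposed to compound titrations and an EC50 level of EGF for 5 hours at 37 °C, then loaded with CCF4 dye for 2.5 hours. Beta-lactamase activity under the AP-1 element is read as a blue/green ratio.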

For test [7], the target named is Cytochrome P450 1A2 (Homo sapiens) (UniProt P05177). Briefly: p450-cyp1a2 (AID 410; calls by dose curve; note: potency is the fitted concentration of half-maximal effect;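 for activity change, negative = inhibition: -100% = full effect of reference inhibitor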). The gist of the method: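 Luminescent demethylation readout: Luciferin-ME (100uM, equal to Km) turned over by 20nM CYP1A2 for 60 min at room temperature after NADPH regeneration addition, following 10 min compound preincubation. Normalization used 57 uM furafylline as full inhibition.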

Test [8] is described as follows: NFAT Signaling Pathway (AID 444; active = well fitted curve in either direction with a large enough effect, not every such curve was filed as active;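 note: carbachol stimulus at about its EC50 of 1 µM final; % is set by controls: 0 for no effect and ±100 for the full control effect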). The following applies: Jurkat NFAT-bla M1, carbachol, beta-lactamase ratio, 5 h; at 38 µM (top of the series). The gist of the method: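 Read-out: CCF4 FRET ratio (460 nm/530 nm) after 1 h RT dye loading, used for %activity and AC50 from titration series. Cells: Jurkat NFAT-β-lactamase/M1 line, treated with compound plus 1 uM carbachol for 5 h, 37 °C.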

Test [9] is described as follows: Stat Signaling Pathway (AID 446; active = well fitted curve in either direction with a large enough effect, not every such curve was filed as active;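 note: ME-180 cervical cancer cells given 40 pM IL-6 alongside compound; SIE-controlled beta-lactamase reporter measured as 460/530 nm FRET emission ratio; % is set by controls: 0 for no effect and ±100 for the full control effect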). The following applies: ME-180 (cervical carcinoma) SIE beta-lactamase reporter, IL-6 stimulated, 5 h; at 38 µM (top of the series). The gist of the method:
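Overnight-plated ME-180 cells bearing a STAT Inducible Element beta-lactamase reporter; 5 h co-exposure to compound and 40 pM IL-6; values normalized to 300 pM IL-6 and 125 nM JAK inhibitor controls.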

The target of test [10] is Glucocorticoid receptor (Homo sapiens) (UniProt P04150). Briefly: GR-EFC Redistribution (AID 451; calls by dose curve; note: potency is the fitted concentration of half-maximal effect). To be noted: CHO-K1 GR-EFC translocation, beta-gal luminescence, 2 h. The gist of the method: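 Translocation of GR-ED fusion to nuclear EA restores b-gal, read by luminescence after 1 h room-temperature detection. Engineered CHO-K1 biosensor cells, 1,000/well, exposed 2 h at 37 C to titrations up to 46 uM final.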

Test [11] deals with 3',5'-cyclic-AMP phosphodiesterase 4B (Homo sapiens) (UniProt Q07343). Briefly: qHTS Assay for Inhibitors of PDE-IV (AID 607; active = well fitted activation curve with a large enough effect in the main read-out, with a control signal flat, not every such curve was filed as active; note: % of control where 0% means no effect). The gist of the method:
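Live HEK293 cells with a modified cyclic nucleotide-gated (CNG) channel report intracellular cAMP via membrane-potential dye fluorescence (ex 535/em 590 nm). Endogenous PDE-IV was targeted. Compounds were tested at up to 22.9 uM final; RO 20-1724 100 uM served as control.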

Test [12] deals with Cytochrome P450 2C9 (Homo sapiens) (UniProt P11712). Kind of test: qHTS Assay for Inhibitors and Substrates of Cytochrome P450 2C9 (AID 883). Note: % is set by controls: 0 for no effect and ±100 for the full control effect; nearly all actives have a fitted effect of over 60% in size. The essentials:
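Inhibition of CYP2C9 is scored as loss of luminescence, with 57uM sulphaphenazole defining 100% inhibition. Substrate Luciferin-H is used at 100uM, equal to its KM; enzyme at 10nM in 25mM KPO4, 60 min at 37C with NADPH regeneration.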

Test [13] has as its target Cytochrome P450 2D6 (Homo sapiens) (UniProt P10635). Kind of test: qHTS Assay for Inhibitors and Substrates of Cytochrome P450 2D6 (AID 891).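 Note: luciferin methyl ether substrate demethylated by CYP2D6 with NADPH regeneration; % is set by controls: 0 for no effect and ±100 for the full control effect; nearly all actives have a fitted effect of over 60% in size.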 The gist of the method:
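Luminescent read-out of luciferin formed by 5 nM human CYP2D6 demethylating 30 uM Luciferin-ME EGE (Km level) over 60 min at room temperature after NADPH regeneration addition. Data normalized to full inhibition by 1.43 uM quinidine.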

Test [14] in a line: Cell Viability qHTS for small molecule stabilizers of the endoplasmic reticulum resident proteome (AID 1508629).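 Note: human SH-SY5Y neuroblastoma cells carrying the GLuc-SERCaMP reporter; compound exposure about 46 h in total before the viability read; % is set by controls: 0 for no effect and ±100 for the full control effect.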 To be noted: cell viability counter-screen, 100 nM thapsigargin for final 4 h.
Test [15] addresses Mitogen-activated protein kinase 10 (Mus musculus) (UniProt Q61831). Kind of test: JNK3 AlphaScreen Assay (AID 530; active = well fitted curve in either direction with a large enough effect, not every such curve was filed as active). The essentials:
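qHTS titrations with 15 min compound pre-incubation before adding ATP (10 uM final). Read-out: AlphaScreen of Ser73-phosphorylated biotin-GST-cJun using HepG2 lysate JNK3 activated by IL-1β and TNFα.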
For orientation: Alpha assays give light when donor and acceptor beads are brought close together.

Test [16] has as its target Cytochrome P450 2C19 (Homo sapiens) (UniProt P33261). Briefly: qHTS Assay for Inhibitors and Substrates of Cytochrome P450 2C19 (AID 899). Note: % is set by controls: 0 for no effect and ±100 for the full control effect; nearly all actives have a fitted effect of over 60% in size. The gist of the method: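 5nM enzyme + 10uM Luciferin-H EGE (=KM), 50mM KPO4; cpd pin-transferred, 10 min 37C; NADPH regen, 60 min 37C; stopped w/ luciferin detection reagent, 20 min; luminescence. Normalized to 57uM ketoconazole (AC100).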

Test [17] has as its target Ubiquitin carboxyl-terminal hydrolase 1 (Homo sapiens) (UniProt O94782). Kind of test: Inhibitors of USP1/UAF1: Pilot qHTS (AID 504865).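 Note: rhodamine fluorescence freed from ubiquitin-rhodamine substrate followed over time; top concentration of the series differs between compounds; % is set by controls: 0 for no effect and ±100 for the full control effect; nearly all actives have a fitted effect of over 35% in size.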 The gist of the method:
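USP1/UAF1 complex (1nM) preincubated with compound 15 min at room temperature, then Ub-Rho substrate (150nM final) added. Fluorescence read kinetically at 480/540 nm, 6 reads every 60 seconds. Buffer: 50mM HEPES pH 7.8, 0.5mM EDTA, 0.1 mg/ml BSA, 1mM TCEP, 0.01% Tween-20.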

Test [18] can be described thus: Primary qHTS for small molecule stabilizers of the endoplasmic reticulum resident proteome: Secreted ER Calcium Modulated Protein (SERCaMP) assay (AID 1508630). Note: % is set by controls: 0 for no effect and ±100 for the full control effect. The gist of the method:
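The SH-SY5Y reporter protocol was run at 3 concentrations up to 38.3 uM (primary) or 11 concentrations (follow-up): 16 h compound, 100 nM thapsigargin for 4 h, then extracellular luciferase luminescence.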

This is an account of results in PubChem BioAssay (NCATS).

Inconclusive results are not listed. Activity calls are given as the source filed them. Unless noted, calls come from the whole dose curve; as a rule, active = well fitted curve in the direction sought with a large enough effect; inconclusive = small, poorly fitted or top-dose-only effect, or another doubt; inactive = no such curve, though single readings can be large; an effect the other way counts as inactive or inconclusive. Some results are limits rather than exact numbers.

Sequence of Glucocorticoid receptor (Homo sapiens) (P04150 whole entry, looked up, the tested form may be a part): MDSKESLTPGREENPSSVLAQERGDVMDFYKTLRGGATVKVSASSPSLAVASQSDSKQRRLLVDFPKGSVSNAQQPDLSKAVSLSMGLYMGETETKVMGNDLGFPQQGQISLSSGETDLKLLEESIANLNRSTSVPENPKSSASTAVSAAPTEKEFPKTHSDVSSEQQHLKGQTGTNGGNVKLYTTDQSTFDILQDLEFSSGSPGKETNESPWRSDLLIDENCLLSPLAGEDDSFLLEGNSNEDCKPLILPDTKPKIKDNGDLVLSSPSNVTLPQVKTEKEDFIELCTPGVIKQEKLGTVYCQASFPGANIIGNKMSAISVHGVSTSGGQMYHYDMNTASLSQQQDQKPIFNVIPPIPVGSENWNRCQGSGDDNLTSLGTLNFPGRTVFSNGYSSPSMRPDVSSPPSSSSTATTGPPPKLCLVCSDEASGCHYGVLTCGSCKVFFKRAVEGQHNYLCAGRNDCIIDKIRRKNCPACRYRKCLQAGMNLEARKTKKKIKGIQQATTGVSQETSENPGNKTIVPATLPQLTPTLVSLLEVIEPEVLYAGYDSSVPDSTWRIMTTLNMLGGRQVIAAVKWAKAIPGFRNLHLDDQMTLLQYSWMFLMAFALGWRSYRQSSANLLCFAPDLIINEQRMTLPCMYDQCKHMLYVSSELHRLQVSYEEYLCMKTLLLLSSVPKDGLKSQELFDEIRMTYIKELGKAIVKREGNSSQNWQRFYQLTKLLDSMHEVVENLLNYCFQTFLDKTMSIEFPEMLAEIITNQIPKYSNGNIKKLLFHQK
Sequence of Cytochrome P450 3A4 (Homo sapiens) (P08684 whole entry, looked up): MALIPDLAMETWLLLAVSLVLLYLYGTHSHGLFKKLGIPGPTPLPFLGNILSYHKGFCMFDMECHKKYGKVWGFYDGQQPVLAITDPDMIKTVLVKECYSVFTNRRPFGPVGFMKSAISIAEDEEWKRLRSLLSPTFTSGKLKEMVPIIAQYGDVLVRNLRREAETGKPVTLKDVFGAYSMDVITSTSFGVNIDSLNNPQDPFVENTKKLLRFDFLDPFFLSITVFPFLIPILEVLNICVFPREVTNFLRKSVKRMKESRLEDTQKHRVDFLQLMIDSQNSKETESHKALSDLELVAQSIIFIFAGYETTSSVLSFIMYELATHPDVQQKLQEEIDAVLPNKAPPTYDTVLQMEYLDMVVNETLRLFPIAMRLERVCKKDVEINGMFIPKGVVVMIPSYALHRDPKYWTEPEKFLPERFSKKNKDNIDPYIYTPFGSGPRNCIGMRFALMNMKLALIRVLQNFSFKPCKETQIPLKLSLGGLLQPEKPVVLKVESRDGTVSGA
Sequence of Cytochrome P450 1A2 (Homo sapiens) (P05177 whole entry, looked up): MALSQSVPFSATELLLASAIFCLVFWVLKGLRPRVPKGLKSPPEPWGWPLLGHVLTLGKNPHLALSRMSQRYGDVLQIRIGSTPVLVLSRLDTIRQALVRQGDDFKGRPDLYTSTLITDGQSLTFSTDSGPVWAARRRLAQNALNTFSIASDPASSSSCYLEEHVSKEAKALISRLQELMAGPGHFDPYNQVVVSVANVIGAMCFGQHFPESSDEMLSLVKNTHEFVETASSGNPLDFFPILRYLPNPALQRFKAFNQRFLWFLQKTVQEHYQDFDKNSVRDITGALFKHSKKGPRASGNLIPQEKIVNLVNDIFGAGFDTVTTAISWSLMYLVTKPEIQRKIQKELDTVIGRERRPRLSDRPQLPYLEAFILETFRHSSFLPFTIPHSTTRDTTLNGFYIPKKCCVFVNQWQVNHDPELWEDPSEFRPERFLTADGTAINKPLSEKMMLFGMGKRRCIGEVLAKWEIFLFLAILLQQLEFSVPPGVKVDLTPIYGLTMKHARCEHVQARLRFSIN
Sequence of 3',5'-cyclic-AMP phosphodiesterase 4B (Homo sapiens) (Q07343 whole entry, looked up): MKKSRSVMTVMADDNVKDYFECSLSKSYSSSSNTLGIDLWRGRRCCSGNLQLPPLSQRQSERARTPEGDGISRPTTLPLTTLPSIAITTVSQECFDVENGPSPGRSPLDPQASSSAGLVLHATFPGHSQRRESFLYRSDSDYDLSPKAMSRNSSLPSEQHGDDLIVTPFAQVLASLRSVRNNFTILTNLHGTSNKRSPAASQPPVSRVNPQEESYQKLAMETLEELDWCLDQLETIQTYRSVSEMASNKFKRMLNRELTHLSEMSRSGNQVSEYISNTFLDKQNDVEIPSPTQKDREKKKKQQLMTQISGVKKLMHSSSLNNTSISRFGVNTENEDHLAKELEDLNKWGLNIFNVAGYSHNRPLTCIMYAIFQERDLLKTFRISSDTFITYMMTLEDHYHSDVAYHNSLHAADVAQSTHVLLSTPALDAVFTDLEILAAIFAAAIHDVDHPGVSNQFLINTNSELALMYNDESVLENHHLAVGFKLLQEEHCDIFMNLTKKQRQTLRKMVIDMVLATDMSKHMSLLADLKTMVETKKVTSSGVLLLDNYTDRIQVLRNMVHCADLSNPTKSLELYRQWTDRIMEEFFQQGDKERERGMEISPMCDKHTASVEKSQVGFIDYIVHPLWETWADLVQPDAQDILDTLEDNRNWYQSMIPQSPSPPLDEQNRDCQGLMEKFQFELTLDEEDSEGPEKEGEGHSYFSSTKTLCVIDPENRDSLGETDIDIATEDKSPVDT
Sequence of Ubiquitin carboxyl-terminal hydrolase 1 (Homo sapiens) (O94782 whole entry, looked up): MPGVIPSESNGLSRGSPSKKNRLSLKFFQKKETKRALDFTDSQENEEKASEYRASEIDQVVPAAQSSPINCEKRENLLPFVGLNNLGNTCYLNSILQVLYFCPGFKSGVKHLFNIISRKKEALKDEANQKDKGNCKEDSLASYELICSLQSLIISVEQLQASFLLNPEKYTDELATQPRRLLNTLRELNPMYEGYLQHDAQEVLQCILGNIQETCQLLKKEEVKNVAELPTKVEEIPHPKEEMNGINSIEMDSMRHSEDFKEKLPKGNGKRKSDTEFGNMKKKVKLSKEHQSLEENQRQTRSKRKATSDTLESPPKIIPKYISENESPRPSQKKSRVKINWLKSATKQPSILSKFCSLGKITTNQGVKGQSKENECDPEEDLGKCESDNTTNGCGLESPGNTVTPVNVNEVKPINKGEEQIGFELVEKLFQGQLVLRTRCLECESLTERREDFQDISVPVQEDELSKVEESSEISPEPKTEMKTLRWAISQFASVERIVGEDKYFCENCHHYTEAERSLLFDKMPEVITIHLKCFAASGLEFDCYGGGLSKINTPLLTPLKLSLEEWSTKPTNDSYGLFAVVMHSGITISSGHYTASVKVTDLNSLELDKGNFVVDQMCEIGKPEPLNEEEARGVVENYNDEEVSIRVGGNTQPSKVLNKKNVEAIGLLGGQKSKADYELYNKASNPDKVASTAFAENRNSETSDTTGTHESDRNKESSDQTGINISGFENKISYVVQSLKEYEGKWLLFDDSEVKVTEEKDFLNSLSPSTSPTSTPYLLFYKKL
Sequence of Cytochrome P450 2C9 (Homo sapiens) (P11712 whole entry, looked up): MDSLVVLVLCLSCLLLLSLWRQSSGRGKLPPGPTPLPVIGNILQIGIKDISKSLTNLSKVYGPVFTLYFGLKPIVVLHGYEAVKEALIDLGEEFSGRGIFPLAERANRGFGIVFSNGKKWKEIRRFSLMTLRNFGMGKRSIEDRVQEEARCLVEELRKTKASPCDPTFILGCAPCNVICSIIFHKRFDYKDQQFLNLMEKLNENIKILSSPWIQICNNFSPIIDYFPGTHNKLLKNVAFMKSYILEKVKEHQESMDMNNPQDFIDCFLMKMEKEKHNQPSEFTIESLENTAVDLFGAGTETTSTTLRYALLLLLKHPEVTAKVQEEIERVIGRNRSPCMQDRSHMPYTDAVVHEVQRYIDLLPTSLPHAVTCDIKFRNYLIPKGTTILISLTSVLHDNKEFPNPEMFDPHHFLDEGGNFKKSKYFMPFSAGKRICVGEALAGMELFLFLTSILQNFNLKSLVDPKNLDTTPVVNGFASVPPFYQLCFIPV
Sequence of Cytochrome P450 2C19 (Homo sapiens) (P33261 whole entry, looked up): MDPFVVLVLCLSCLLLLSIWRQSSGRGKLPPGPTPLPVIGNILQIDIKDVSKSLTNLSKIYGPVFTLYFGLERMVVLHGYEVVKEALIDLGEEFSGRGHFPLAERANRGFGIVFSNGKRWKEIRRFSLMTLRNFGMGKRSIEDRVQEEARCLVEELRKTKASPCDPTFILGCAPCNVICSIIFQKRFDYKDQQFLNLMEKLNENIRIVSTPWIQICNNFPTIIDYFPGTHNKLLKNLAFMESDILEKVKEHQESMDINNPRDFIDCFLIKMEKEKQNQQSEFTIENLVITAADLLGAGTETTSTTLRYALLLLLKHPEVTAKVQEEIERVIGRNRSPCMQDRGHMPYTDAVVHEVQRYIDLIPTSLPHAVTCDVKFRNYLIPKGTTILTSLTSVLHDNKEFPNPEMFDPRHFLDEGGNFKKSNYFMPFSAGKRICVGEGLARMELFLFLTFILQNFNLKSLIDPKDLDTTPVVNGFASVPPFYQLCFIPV
Sequence of Cytochrome P450 2D6 (Homo sapiens) (P10635 whole entry, looked up): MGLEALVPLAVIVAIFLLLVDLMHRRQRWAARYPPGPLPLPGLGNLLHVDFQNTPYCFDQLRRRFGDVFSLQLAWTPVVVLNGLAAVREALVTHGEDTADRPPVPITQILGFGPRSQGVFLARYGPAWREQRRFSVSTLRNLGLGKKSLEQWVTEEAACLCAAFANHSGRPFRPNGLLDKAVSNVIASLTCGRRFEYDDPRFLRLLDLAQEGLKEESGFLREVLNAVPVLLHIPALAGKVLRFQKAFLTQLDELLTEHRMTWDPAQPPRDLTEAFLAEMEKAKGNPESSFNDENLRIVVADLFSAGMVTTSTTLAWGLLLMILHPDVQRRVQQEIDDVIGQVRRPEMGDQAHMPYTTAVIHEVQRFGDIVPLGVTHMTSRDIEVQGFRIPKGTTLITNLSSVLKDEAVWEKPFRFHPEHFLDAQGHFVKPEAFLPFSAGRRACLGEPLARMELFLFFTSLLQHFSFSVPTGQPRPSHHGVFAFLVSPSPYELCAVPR

`CCOC(=O)NC[C@H](Cc1ccc(OCCc2nc(-c3ccccc3)oc2C)cc1)N/C(C)=C\C(=O)c1ccc(C(F)(F)F)cc1`: the results for the Potency in [1] and in test [5] were 0.794 µM (active) and 31.6 µM (active), respectively. For the same molecule, the Potency result in test [2], in [3] and in test [4] was “inactive” throughout.

Regarding `COc1ccc(/C=C\C(=O)Nc2ccccc2C(=O)O)cc1OC`, the activity change, negative = inhibition in test [6] is -10.8% (inactive); in test [8], -3.53% (inactive). Also, the Potency result in [7], in [11], in test [12] and in test [13] was “inactive” each time. In addition, the activity, negative = inhibition in test [9] is 7.79% (inactive). Moreover, in test [10], the Potency was > 46 µM (inactive). Besides, the max response in test [14] is -9.06% (inactive).

In the case of `CCOC(=O)c1c(C)[nH]c2ccc3c(c12)CN1CCc2cc(OC)ccc2[C@@H]1O3`, in test [7], the Potency was 0.158 µM (active). Besides, the Potency result in [15], in test [16], in test [17] and in test [5] was “inactive” each time.

For `O=S(=O)(c1cccc2cnccc12)N1CCNCC1`, the Potency in test [10] is > 46 µM (inactive). Further, the Potency result in test [17] and in test [5] was “inactive” each time.

For the molecule `CCCCCCCC/C=C\CCCCCCCC(=O)OCC(CO)OC(=O)CCCCCCC/C=C\CCCCCCCC` (stereo not given), the activity change, negative = inhibition was -0.778% [at 6.83 µM] (inactive) in [3] and 17.1% [at 3.88 µM] (inactive) in [18].

Turning to `O=C(O)/C=C1\CCCc2ccccc2C1O` (stereo not given), the Potency result in test [3] and in [18] was “inactive” in each case.

In the case of `CCCCC[C@H](O)/C=C/[C@H]1C(=O)C=C[C@@H]1C/C=C\CCCC(=O)O`, the results for the activity change, negative = inhibition in test [3] and in [18] were 15.7% [at 6.83 µM] (inactive) and -10.1% [at 3.88 µM] (inactive), respectively.

As for `Cc1nc(N=Nc2cc([N+](=O)[O-])ccc2Cl)c(COP(=O)(O)O)c(C=O)c1O`, the Potency result in [3] and in [18] was “inactive” each time.
